# Screens from PubChem BioAssay.
# Dicer inh = inhibitors of Dicer pre-microRNA processing, primary screen, biochemical, cat-ELCCA, chemiluminescence. cat-ELCCA pre-miR-21 Dicer processing; active compounds read high. z-score at 25 µM. 47,000 tested, 6% active; in the data active means z-score above about 3, passing the limit was not always enough;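 further: plate controls were vehicle for no effect and no enzyme for full effect; higher signal means more uncleaved substrate so more Dicer inhibition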
# Starred values were filed as active, the others as inactive. This is one part of a sample in which hits are shown more often than they occur.
SMILES,Dicer inh
COc1ccc(OCCSc2nnnn2-c2ccccc2)cc1,37
Cc1ccc2oc3c(c(=O)c2c1)C(c1ccccc1F)N(c1ccccn1)C3=O (stereo not drawn),3.3*
O=C(c1cnn2c1NC(c1ccccc1)CC2C(F)(F)F)N1CCCCC1 (stereo not drawn),0.97
Nc1ccc(Cc2nc3ccccc3[nH]2)cc1,1.3
CCOC(=O)CSc1nc(C)c2ccccc2n1,0.21
CC(C)c1ccc(OCc2nc(-c3ccncc3)no2)cc1,-0.67
CCOC(=O)C(=CNc1c(C)csc1C(=O)OC)C(=O)OCC,-1.1
CCOc1ccc2c(c1)-c1c(sn(-c3ccccc3OC)c1=S)C(C)(C)N2,0.92
CCSc1nnc2c(n1)OC(c1cn(C(C)=O)nc1-c1ccccc1)N(C(C)=O)c1ccccc1-2 (stereo not drawn),0.04
CSc1scc(Cl)c1S(=O)(=O)C(C)C,14*
Cc1ccc(C)c(-c2nc3ccc(N)cc3[nH]2)c1,3
COC(=O)c1c(C)oc2ccc(OC(C)C(=O)O)cc12 (stereo not drawn),-0.16
Cc1ccc(Sc2ncccc2C2=N/C(=C\N(C)C)C(=O)O2)cc1,-0.39
O=C(CCc1ccccc1)N1CCC(c2ccccc2)C1 (stereo not drawn),-1.4
O=C(c1ccncc1)N1CCN(Cc2ccco2)CC1,1.2
COc1ccc(-c2csnn2)cc1S(=O)(=O)n1nc(C)cc1C,0.3
CCOc1cccc(=O)c2c(C)[nH]c(C)c12,1.8
COc1ccc(CCN2C(=O)c3ccccc3NC2c2ccc(N(C)C)cc2)cc1OC (stereo not drawn),0.83
Cc1nc(C)c(C(=O)NNC(=O)c2ccc(C(F)(F)F)cc2)s1,-0.39
CC(C)n1c2ccccc2c2ccccc21,0.68
O=C(CCSc1nc(-c2ccc3c(c2)OCO3)cc(C(F)(F)F)n1)NC1CCCC1,-0.55
N#Cc1c(Cl)cccc1Oc1ccc(S(=O)(=O)N2CCN(c3ccccn3)CC2)cc1,0.88
CCCOC(=O)CSC1=C(C#N)C(c2ccc(CC)cc2)CC(=O)N1 (stereo not drawn),-3
COc1ccc(S(=O)(=O)N=S(C)(=O)c2ccc(C(F)(F)F)cn2)cc1 (stereo not drawn),-0.47
COc1ccccc1NC(=S)NCC(C)(C)C(=O)O,-0.71
SMILES,Dicer inh
O=C(c1nn2c(c1Cl)NC(c1ccccc1)CC2C(F)(F)F)N1CCCCC1 (stereo not drawn),5.6*
CCS(=O)(=O)c1c(S(=O)(=O)CC)c2cc(C(C)(C)C)ccn2c1C(=O)c1ccc(OC)cc1,5*
Cc1cc(NNC(=O)Nc2cccc(Cl)c2)nc2c1c(C)nn2C,0.59
Cc1noc(N)c1-c1nc(-c2cccc(C(F)(F)F)c2)cs1,1.3
CNc1ccc(Br)cc1C(O)c1ccccc1 (stereo not drawn),3.4*
O=c1c2ccccc2nnn1-c1ccc(Br)c(Cl)c1,-0.6
CC(SCSC(C)C(=O)O)C(=O)O (stereo not drawn),0.81
Cc1ccc(C)c(Oc2coc3cc(OCC(=O)OCC(C)C)ccc3c2=O)c1,1.9
CCOc1ccc(N2CC(O)=C(c3nc4ccccc4c(=O)[nH]3)C2=N)cc1,1.1
CC(=NCCc1ccc(Cl)cc1)c1ccccc1O,5.2*
Cc1ccc(Nc2nc(-c3ccc(O)cc3)cs2)nc1,4.4*
CCOC(=O)C1=NNC2C(=O)N(c3ccccc3)C(=O)C12 (stereo not drawn),0.66
CCOc1ccc(-c2nc3cc(N)ccc3o2)cc1,1.5
Cc1ccc(C(C)C)c(OCc2nc3ccccc3n2C)c1,0.86
FC(F)(F)c1ccc(C2=NCCO2)cc1,4.8*
CCOC(=O)c1nnn(-c2nonc2N)c1-c1ccccc1Cl,1.3
CCOC(=O)Cn1c(=O)c(C(=O)NC(=O)OCC)cn(Cc2ccco2)c1=O,0.35
O=C(c1csc(-c2ccc(Cl)cc2)c1)N1CCCCC1,0.78
CS(=O)c1ccc(Oc2cccc(F)c2C#N)cc1 (stereo not drawn),0.61
CCN(CC)c1ccc(NC(=O)c2ccc(C)cc2)c(N(CC)CC)n1,1.3
Ic1ccc(-n2cccc2)cc1,2
Cc1ccc(-c2noc(-c3ccco3)n2)cc1,0.03
CC(C)OC(=O)c1ccc(COC(=O)CCc2nc3ccccc3[nH]c2=O)cc1,3.4*
CCn1c(SCC(=O)NC(C)(C)C)nc2c1c(=O)n(C)c(=O)n2C,-0.1
Cc1cc2n(n1)C(c1ccc(N3CCCC3)cc1)Nc1c(C)cccc1-2 (stereo not drawn),8.8
SMILES,Dicer inh
CCCCNC(=O)NS(=O)(=O)c1ccccc1C(F)(F)F,0.79
CCCCCCCNC(=O)Cn1cnc2c1c(=O)n(C)c(=O)n2C,4*
CCOC(=O)c1c(N)oc2c(-c3ccc(C)c(C)c3)c3c(C(=O)OCC)c(N)oc3cc12,5*
Cc1ccc(Cl)cc1N1C(=O)CCC(C)(C)C1=O,3.3*
C/C(=N\NC(N)=S)c1ccccc1O,2.5
CC(C)n1c(NCc2ccccc2O)nc2ccccc21,0.13
Cc1cc(=O)oc2cc(NS(=O)(=O)c3cccs3)ccc12,-1.8
COc1ccc(OCC(O)CNC(=S)Nc2ccc3c(c2)OCO3)cc1 (stereo not drawn),1.4
c1ccc2c(c1)nc(NCc1ccncc1)n2CCN1CCOCC1,2.5
CCOc1c(N2CC(C)OC(C)C2)c(=O)c1=O (stereo not drawn),6*
CC(C)Oc1ccc(C2N3CC4(C)CN2CC(C)(C3)C4O)cc1 (stereo not drawn),-0.26
CCc1ccc(OCc2nnc(N)s2)cc1,0.79
